From PubChem BioAssay (NCI)
The panel holds about 83,000 compounds, 20% with a hit somewhere; the sample as a whole holds those more often.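 Plates (96-well) were seeded with cells, treated with compound at one concentration, and incubated for 48 hours before percent growth was determined.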 Active and inactive are the calls of the source. How the source made its calls: active means growth percent below 10; inactive means the rest.

Tests used:
Test in all cases: NCI-60 one-dose screen, 48 h (100 = growth as untreated, 0 = no growth, -100 = all killed)
Details in all cases: 10 µM unless noted
SK-MEL-2 melanoma = tested on: SK-MEL-2 melanoma
EKVX NSCLC = tested on: EKVX NSCLC
SN12C renal = tested on: SN12C renal
UO-31 renal = tested on: UO-31 renal
TK-10 renal = tested on: TK-10 renal
ACHN renal = tested on: ACHN renal
CAKI-1 renal = tested on: CAKI-1 renal
A498 renal = tested on: A498 renal
MOLT-4 leukemia = tested on: MOLT-4 leukemia
CCRF-CEM leukemia = tested on: CCRF-CEM leukemia

Measured: growth

Cn1cc(-c2csc(-c3cccc(F)c3)n2)c2cccnc21
active: SK-MEL-2 melanoma -51.7% [100 µM] | SN12C renal -65% [100 µM] | UO-31 renal -27.7% [100 µM] | TK-10 renal -52.7% [100 µM] | ACHN renal -31.8% [100 µM] | CAKI-1 renal -57.2% [100 µM] | A498 renal -84.2% [100 µM] | MOLT-4 leukemia 4.1% [100 µM]
inactive: EKVX NSCLC 21.3% [100 µM]

COc1ccc(-c2csc(C3=C(O)CN(CCCN4CCCC4=O)C3=N)n2)cc1OC
inactive: SK-MEL-2 melanoma 99.2% | EKVX NSCLC 97.5% | SN12C renal 105% | UO-31 renal 83.8% | TK-10 renal 127% | ACHN renal 103% | CAKI-1 renal 103% | A498 renal 100% | MOLT-4 leukemia 81%

CC(=O)[C@@H]1CC[C@]2(COS(=O)(=O)c3ccc(C)cc3)CC[C@]3(C)[C@H](CC[C@@H]4[C@@]5(C)CCCNC(C)(C)[C@@H]5CC[C@]43C)[C@@H]12
inactive: SK-MEL-2 melanoma 105% | EKVX NSCLC 94% | SN12C renal 78% | UO-31 renal 66.3% | TK-10 renal 106% | ACHN renal 87.1% | CAKI-1 renal 82.7% | A498 renal 85.9% | MOLT-4 leukemia 21.9%

C=C(C)[C@@H]1CC[C@]2(C(=O)NC3CCCCC3)CC[C@]3(C)[C@H](CC[C@@H]4[C@@]5(C)CCCNC(C)(C)[C@@H]5CC[C@]43C)[C@@H]12
inactive: SK-MEL-2 melanoma 35% | EKVX NSCLC 77.6% | SN12C renal 61.6% | UO-31 renal 61.5% | TK-10 renal 86.5% | ACHN renal 51% | CAKI-1 renal 26.4% | A498 renal 68.7%
active: MOLT-4 leukemia -2.14%

O=C(O)c1ccc2c(c1)CCC2
inactive: SK-MEL-2 melanoma 95.8% | EKVX NSCLC 117% | SN12C renal 103% | UO-31 renal 94.4% | TK-10 renal 107% | ACHN renal 104% | CAKI-1 renal 101% | A498 renal 139% | MOLT-4 leukemia 91.1%

CCCCCCCCn1ccc2cc(NC(=O)Cn3cc(CN4CCCC4)nn3)ccc21
active: UO-31 renal 6.9% | CAKI-1 renal 8.76%
inactive: SK-MEL-2 melanoma 68.6% | EKVX NSCLC 88.8% | SN12C renal 44.4% | TK-10 renal 89.9% | ACHN renal 89.4% | A498 renal 87.2% | MOLT-4 leukemia 32.8%

N#Cc1c(-c2cccc(Cl)c2)cc(-c2cccc(Cl)c2)[nH]c1=O
inactive: SK-MEL-2 melanoma 67% | EKVX NSCLC 89% | SN12C renal 82.8% | UO-31 renal 74% | TK-10 renal 96.7% | ACHN renal 93.4% | CAKI-1 renal 63.6% | A498 renal 47% | MOLT-4 leukemia 54.1%

N=C1C(c2nc(-c3ccc(Br)cc3)cs2)=C(O)CN1Cc1cccnc1
active: UO-31 renal -6.45%
inactive: SK-MEL-2 melanoma 111% | EKVX NSCLC 71.7% | SN12C renal 69.7% | TK-10 renal 60.1% | ACHN renal 61.5% | CAKI-1 renal 57.1% | A498 renal 86.8% | MOLT-4 leukemia 68.5%

O=c1c2cc(F)ccc2sc2c(NCCCN3CCCC3)nc3ccccc3c12
active: MOLT-4 leukemia -14.5%
inactive: SK-MEL-2 melanoma 85.4% | EKVX NSCLC 53.5% | SN12C renal 42.3% | UO-31 renal 15.1% | TK-10 renal 57.9% | ACHN renal 41.8% | A498 renal 46.6% | CCRF-CEM leukemia 29%

COc1ccc2c(c1)O/C(=C\c1cccc(OCC(=O)Nc3nc(C)c(C)s3)c1)C2=O
inactive: SK-MEL-2 melanoma 89.3% | SN12C renal 33.8% | TK-10 renal 111% | ACHN renal 98.7% | A498 renal 114% | MOLT-4 leukemia 19.2%
active: EKVX NSCLC -13.4% | UO-31 renal -74.9% | CCRF-CEM leukemia -66.8%

Cc1ccc(S(=O)(=O)n2cc(CNc3ccc(N4CCOCC4=O)cc3)c3ccccc32)cc1
inactive: SK-MEL-2 melanoma 102% | EKVX NSCLC 98.5% | SN12C renal 84.3% | UO-31 renal 43.3% | TK-10 renal 65.2% | ACHN renal 46.7% | CCRF-CEM leukemia 53.5% | MOLT-4 leukemia 82.7%
active: A498 renal -51.1%

N#Cc1c(-c2ccccn2)[nH]c(=S)[nH]c1=O
inactive: SK-MEL-2 melanoma 93.7% | EKVX NSCLC 101% | SN12C renal 112% | UO-31 renal 84.6% | TK-10 renal 94.3% | ACHN renal 108% | A498 renal 89.6% | MOLT-4 leukemia 99.3%

COc1ccc2[nH]c(O)c(C(=Nc3ccc(N(C)C(=O)CN4CCN(C)CC4)cc3)c3ccccc3)c2c1
inactive: SK-MEL-2 melanoma 33.2% | EKVX NSCLC 52.3% | SN12C renal 20% | UO-31 renal 18.8% | TK-10 renal 51.8% | ACHN renal 25.3% | CCRF-CEM leukemia 23.2% | MOLT-4 leukemia 14.6%
active: A498 renal -11.3%

O=c1c2cc(F)ccc2sc2c(Nc3cccnc3)nc3ccccc3c12
active: MOLT-4 leukemia 4.56%
inactive: SK-MEL-2 melanoma 109% | EKVX NSCLC 83.2% | SN12C renal 93.4% | UO-31 renal 79.7% | TK-10 renal 96.3% | ACHN renal 73.5% | A498 renal 79.5% | CCRF-CEM leukemia 28.2%

C=C(C)[C@@H]1CC=C2c3sc(-c4ccc(C)cc4)nc3C[C@@H](C)[C@]2(C)C1
inactive: SK-MEL-2 melanoma 105% | EKVX NSCLC 95.1% | SN12C renal 98.8% | UO-31 renal 78% | TK-10 renal 113% | ACHN renal 102% | A498 renal 106% | CCRF-CEM leukemia 99.4% | MOLT-4 leukemia 98%

CC(=O)n1c(-c2ccc(Cl)cc2)nc2c(c1=O)C(c1ccc(Cl)cc1)c1sc3c(Cl)cccc3c1O2 (stereo not given)
inactive: EKVX NSCLC 32.9% | UO-31 renal 15.6% | ACHN renal 23.4%
active: SK-MEL-2 melanoma 7.32% | SN12C renal -0.0627% | TK-10 renal -7.43% | A498 renal 3.79% | CCRF-CEM leukemia -4.47%

O=C1OC(c2nc3ccccc3s2)=C/C1=C\c1ccc(O)cc1
inactive: SK-MEL-2 melanoma 110% | EKVX NSCLC 102% | SN12C renal 93.9% | UO-31 renal 75.8% | TK-10 renal 114% | ACHN renal 99.5% | A498 renal 108% | MOLT-4 leukemia 102%

COC(=O)[C@]12CC[C@@H](C)[C@H](C)[C@@H]1C1=CC[C@@H]3[C@@]4(C)C(C=O)=C[C@@](C)(COS(C)(=O)=O)[C@@H]4C(=O)C[C@@]3(C)[C@]1(C)CC2
inactive: SK-MEL-2 melanoma 66.9% | EKVX NSCLC 53.2% | SN12C renal 36.2% | UO-31 renal 34.2% | TK-10 renal 54.2% | ACHN renal 17.8% | A498 renal 98.2% | CCRF-CEM leukemia 30.9%

COc1cccc(-c2nn(-c3ccccc3)cc2-c2ccnc(NCCNC(=O)Nc3ccccc3)c2)c1
inactive: SK-MEL-2 melanoma 46.8% | EKVX NSCLC 71.1% | SN12C renal 54% | UO-31 renal 39% | TK-10 renal 73.8% | ACHN renal 68.9% | A498 renal 43.8% | CCRF-CEM leukemia 54.7%

CC/C=C1/C(=O)C=C[C@@H]1C/C=C\CCCC(=O)O
inactive: SK-MEL-2 melanoma 87% | EKVX NSCLC 101% | SN12C renal 79.9% | UO-31 renal 103% | TK-10 renal 105% | ACHN renal 85.5% | A498 renal 104%
active: MOLT-4 leukemia 9.64%

Cc1ccc(S(=O)(=O)N/N=C\c2cc(Cl)ccc2O)cc1
inactive: SK-MEL-2 melanoma 99.7% | EKVX NSCLC 113% | SN12C renal 101% | UO-31 renal 83.7% | TK-10 renal 88.4% | ACHN renal 75.4% | A498 renal 86.7% | CCRF-CEM leukemia 74% | MOLT-4 leukemia 98.1%

O=C(Nc1ccc(-n2cc(-c3ccncc3)c(-c3ccc(Cl)c(O)c3)n2)cc1)N1CCOCC1
inactive: SK-MEL-2 melanoma 110% | EKVX NSCLC 102% | SN12C renal 99.2% | UO-31 renal 75.6% | TK-10 renal 117% | ACHN renal 97.6% | A498 renal 121% | CCRF-CEM leukemia 112%

CCc1ccccc1-n1c(-c2ccc(Cl)cc2)cc(-c2ccc(Cl)cc2)c(C#N)c1=O
inactive: SK-MEL-2 melanoma 103% | EKVX NSCLC 87.5% | SN12C renal 92.3% | UO-31 renal 75.3% | TK-10 renal 94.5% | ACHN renal 98.8% | A498 renal 94.9% | CCRF-CEM leukemia 34.4% | MOLT-4 leukemia 31.8%

Cc1ccc(N(C(=O)CCc2c[nH]c3ccccc23)[C@H](C(=O)Nc2ccc(Cl)cc2)c2cccc([N+](=O)[O-])c2)cc1
inactive: SK-MEL-2 melanoma 105% | EKVX NSCLC 93% | SN12C renal 87.2% | UO-31 renal 47.4% | TK-10 renal 116% | ACHN renal 61% | A498 renal 58.6% | MOLT-4 leukemia 70.8%

C=CCOC1=CC(=O)c2ccccc2C1=O
inactive: SK-MEL-2 melanoma 60.5% | EKVX NSCLC 116% | SN12C renal 82.9% | UO-31 renal 74.2% | TK-10 renal 113% | ACHN renal 83% | A498 renal 74.6% | MOLT-4 leukemia 65.8%

COc1ccc2c(c1)O/C(=C\c1cccc(OCC(=O)Nc3nc4ccccc4s3)c1)C2=O
active: UO-31 renal -61.3% | CCRF-CEM leukemia -61.4%
inactive: SK-MEL-2 melanoma 91.8% | EKVX NSCLC 100% | SN12C renal 43.7% | TK-10 renal 132% | ACHN renal 98.2% | A498 renal 110% | MOLT-4 leukemia 18.4%

COc1ccc(-c2nc3sccn3c2-c2cc(-c3cc(OC)c(OC)c(OC)c3)on2)cc1
inactive: SK-MEL-2 melanoma 142% | EKVX NSCLC 98.9% | SN12C renal 105% | TK-10 renal 162% | ACHN renal 98.7% | A498 renal 74.4% | CCRF-CEM leukemia 34.6% | MOLT-4 leukemia 40.3%
active: UO-31 renal -60.9%

N#Cc1c(-c2cccc(Cl)c2)cc(-c2cccc(F)c2)[nH]c1=O
inactive: EKVX NSCLC 95.1% | SN12C renal 91.1% | UO-31 renal 80.7% | TK-10 renal 94% | ACHN renal 90.3% | CAKI-1 renal 89.6% | A498 renal 59.4%

N#Cc1nc(C#N)c(Sc2ccccc2)c(Sc2ccccc2)c1Sc1ccccc1
active: SK-MEL-2 melanoma -64.1% | EKVX NSCLC 8.11% | SN12C renal 0.446% | UO-31 renal -72.1% | TK-10 renal -36.8% | ACHN renal -78% | A498 renal -14.1% | CCRF-CEM leukemia -7.95% | MOLT-4 leukemia -19.2%
